± gives the standard deviation of the averaged measurements. Whole data set: some 25,000 sequences, median “ln(normalized median fluorescence intensity)” near 7.9, cut for the highest 2% near 11. Shown is part of a subset that was picked to be rich in the highest values.
Test system: PfAP2-I AP2 domain 3 (GST-tagged)
Assay: gcPBM binding intensity (ln(normalized median fluorescence intensity)); higher = stronger DNA binding
Summary of the method: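 Each value is the highest Masliner-normalised natural-log median intensity across replicate spots of either orientation of a probe. The probes were primer-extended double-stranded 36-bp intergenic genomic sequences on an Agilent 4 × 180k array, alongside negative controls, exposed for 1 h to GST-tagged P. falciparum DNA-binding domains expressed in E. coli. Bound protein was picked up with Alexa488 anti-GST antibody and scanned at 488 nm.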

Sequence | gcPBM binding intensity (ln)
ATACAAGAATTAAACACACACAAAATATAAATTCTT [CACACA_site3005] | 7.85 ± 0.71
ATATTTTATTTTAATACACACAAGTTATATAACCAC [CACACA_site6508] | 8.19 ± 0.48
CATATAAAAATGTGCACACACACACCGATATATATT [CACACA_site4940] | 9.59 ± 0.17
ACAAAACTCTTTAATTGTACAAATATAATATAAAAA [XGTACX_site5690] | 7.74 ± 0.63
GAAATGTATAAATCCATACACACATAAATTTTAATA [CACACA_site2364] | 7.58 ± 0.4
CATTTTTTTTTATAAATACACACGTACGGGTGCATA [CACACA_site1569] | 8.54 ± 0.54
GGTATATTAAAATAGGTGCATAAAACTAAGAGAAAA [GTGCAC_site9781] | 11.3 ± 0.54
AATATTATAAATGATACACACTTAAAATACAGACAC [CACACA_site8868] | 8.19 ± 0.4
AGGGAAAAAAAAAAAGTGCATTTGTATTAAATGAAT | 9.9 ± 0.028
CTTGTGCTTTATAGGGTGCACATTTTGTTTTGGTAA [GTGCAC_site9899] | 11 ± 0.46
TAGCTTATTAATATCATACACACATAGATATATTTA [CACACA_site3105] | 7.5 ± 0.54
TTTATACATACATTCGTGCACATACGTATAACATAT | 11.2 ± 0.19
TAATTTCTTAGGTATTGTACAAATATTATATGATAT [XGTACX_site256] | 7.55 ± 0.59
TTTTTGTTACCTATTGTGCACTTCATATAAATTAAA | 11.3 ± 0.35
TGTGTATTTATAAATACACACCAAATGTTAATATAT [CACACA_site6904] | 8.03 ± 0.47
AGATAAAATATATATGCACACACATATATATTTCAT [CACACA_site9183] | 9.255 ± 0.007
AAAAAGGTTAAGGTAGTGCATAATAAAGAATATTAA | 11 ± 0.45
ATATATTTTTATATAGTGCAAGTAATAAAAAGGAAT | 10.04 ± 0.099
TTCATTCAAATTAACGTGCACATTATTAGTAAAAAC | 11.05 ± 0.035
CTAAATTATAGATCAGTGCAATTTAATATGAGTCCA | 8.91 ± 0.22
CATTATTATGATAGTTGTACAATTTTTATAAAAAAT [XGTACX_site4411] | 7.93 ± 0.35
TTTTTTTCAATATTTGCACACGATTATAATATTTAA [CACACA_site2237] | 9.415 ± 0.035
ATTTTCATGATAAAGGTGCAATTATTTTTATAAGAA | 10.9 ± 0.53
AGTGACACCAAAGGGGTGCAATGAAATTAAAAATAT | 10.7 ± 0.24
GACATATATATAAAATGTACATATATATTTACATAT [XGTACX_site7822] | 7.75 ± 0.33

Sequence | gcPBM binding intensity (ln)
AAAGATATAAATTACTGTACTAATGAAATTGGTAAA [XGTACX_site3582] | 7.67 ± 0.28
ACATATCGGGTGCATTAACACACATTTATTTGAATA [CACACA_site8736] | 11.8 ± 0.52
AGTAGTCTGGAGAAAAGTACATAGTATCTGGTAGCT [XGTACX_site2027] | 7.98 ± 0.52
GTTTATGTATTATTATGTACGTATCATAATATATAT [XGTACX_site2385] | 8.28 ± 0.38
TAAAAATTAAAAAGGGTGCAAAAAAAAAAAAAAAAA [GTGCAC_site9733] | 11 ± 0.61
GTTATAAACAAAATAAATATATGAATATATAATAAT [XGTACX_negctrl_site96] | 7.46 ± 0.5
TAAGTATATATATTTACACACATTTGTTTTTTTTTA [CACACA_site3784] | 7.57 ± 0.6
TATACTGTCAATTCTACACACCATAGGGGGAGCATA [CACACA_site1875] | 9.22
ATAAAGAATATAAATACACACTTAAATATATATTAT [CACACA_site6071] | 7.64 ± 0.44
ATTGTATTAAAATGCACACATATCAAGAGGAATTTT [CACACA_site283] | 9.095 ± 0.064
TATGAACTTTTGGGGGTGCCTTAAAATGTATATTCT | 11.2 ± 0.53
ATATATATCTTTTGTGTGCACATATATATAATATAT | 9.79 ± 0.22
ATATATATATAATTTGTACACACAAATATGCATATA [CACACA_site9136] | 9.18 ± 0.24
TATGGGTTTATATAGGTGCAATATATGTATATATAA | 11.2 ± 0.59
AATTATACGAAATAAAACTTAATAGACAAAAAATTA [CACACA_negctrl_site1384] | 7.54 ± 0.63
TTTTTCTATAAAAAATGTACATATTTTATGAAGGAA [XGTACX_site821] | 7.96 ± 0.5
AGAGATACATAAAAAAGTACATATAAAATTTAGGAA [XGTACX_site7201] | 7.96 ± 0.19
ACATGAAACTATAAACGTACATACATACATATATAT [XGTACX_site5011] | 8.09 ± 0.6
TTTATTTAAAATAAGTGTACTAGAAAAATTAAGCAG [XGTACX_site4982] | 8.55 ± 0.16
TGTGCATAATTTTGTGCACACCACGCTAATAATTTT [CACACA_site2915] | 11.4 ± 0.48
TTTTTTTTTAATATTTGTACACAACATGAAACATTT [XGTACX_site473] | 8.16 ± 0.53
ATAAATTCATATATGAGTACTAAAAATATCTTTTTC [XGTACX_site5541] | 7.61 ± 0.45
ATGAATACAAAATTATACAAAATTATCAAAAGTATG [CACACA_negctrl_site1453] | 7.5 ± 0.49
GATAATCAGAATGGGGTGCAAAGAAAAAAAAAAAAA | 10.7 ± 0.46
CTCTATAAATGCTGCACACACATTTAATTATTTAAG [CACACA_site2582] | 9.045 ± 0.064

Sequence | gcPBM binding intensity (ln)
TTCCTGTTAATTACAACACACAATTCTTATTTTATG [CACACA_site6507] | 7.98 ± 0.52
ATATATATTATATAAGTGCATAATATTCTTTCTTTT | 10.5 ± 0.25
AAAGCACCCATGCACACACACAAAGGAAAAGAAAAA [CACACA_site6249] | 8.32 ± 0.38
AAATATATAAAAGTATGTACATATGAAAAATATATA [XGTACX_site6165] | 8 ± 0.52
AATTCTTTACTATTCACACATATAAATATTCACTTT [CACACA_site4886] | 8 ± 0.7
AATATTCAATATAAAGTGCATTATTGTGGACCTAAT | 11.3 ± 0.65
TTTATGCACGCGTGCACACACATATGAAAAAAGGTA [CACACA_site3315] | 10.9 ± 0.72
TCTTTTACAAAAGCTATAACATTCACCACATTATAA [GTGCAC_negctrl_site133] | 7.68 ± 0.65
CAATATATTATATGGGTGCAAACCACATATAAATAA | 10.1 ± 0.33
TCGTGGTTTTAATAAGTGCGCAATTTAAATATTTTT | 9.31 ± 0.18
TCTTTCCTTATTAAAACACACAAATACATTATTTAA [CACACA_site2147] | 7.84 ± 0.46
AAAAATTAACAAAAGGTGCAATTTATTTATTAACGG | 10.3 ± 0.5
ACGTTACATACATATACACACACATATATATATATA [CACACA_site8203] | 9.22 ± 0.39
TGTTAAAATTATTTGGTGCACTTGTTTTACCTTATT | 10.8 ± 0.48
GGAAACCCTCCCAAATGTACTTTTATAAAAAAATAC [XGTACX_site5502] | 8.2 ± 0.6
CAAAATATTTTTATAACACACATATATATAATGTGC [CACACA_site4767] | 7.8 ± 0.52
AATAATAAAAATATTGTGCACTTGTATATTTATTAT [GTGCAC_site9963] | 11 ± 0.11
TACATCATCTATAAGGTGCATTTTAGTTCTATTAAA | 10.3 ± 0.58
ATATGCACTTTTTGCACACGTATGAATAACAAAATA [CACACA_site1810] | 10 ± 0.25
AATAATATATATATATATATATATAGATATGTATAT [GTGCAC_negctrl_site653] | 8.04 ± 0.25
TCTTTTTTTTCTTTTTTTTTATTTAAATATCAAGTA [CACACA_negctrl_site1354] | 7.59 ± 0.34
ATATATATATATGAAAGTACACATCTATTTTTTCTT [XGTACX_site6059] | 9.29 ± 0.18
AGTAGATTTTTATTAGTGCATTTTATACTACAAAAA | 9.71 ± 0.24
TATATATATAAATGAATGCACTTTAGAAAAAAGTAC | 10.2 ± 0.23
TTTGTTCTTTTTGAAGTGCACTGAAATATAACAAAA | 11.3 ± 0.16

Sequence | gcPBM binding intensity (ln)
TGGTTTATTTATTAAGTGCATAAATGCAATATATAT | 10.6 ± 0.44
TTTTTTTTTTTTTTTACACACTGCATACAAGAAAAA [CACACA_site5642] | 8.54 ± 0.66
CCTTTTTCTACTTTCTCACACATATTAAGAATTATA [CACACA_site5621] | 8.29 ± 0.51
TACAACAATTTTTGCACACACCAAAACATAAAATAA [CACACA_site4964] | 9.15 ± 0.22
ATATATATATTAAAGGTGCACAAATAAATATATACA [GTGCAC_site9532] | 11.54 ± 0.035
GAAACTATGTAATGCACACCAAAATAAAATTATTAA [CACACA_site1904] | 10.9 ± 1
TATATATATTAGTGTGCACACTTTTTATTTTTATCC [CACACA_site8506] | 9.33 ± 0.4
TTTGAAATATTAAATGCATGTTAAAACATAAAAATG [TGCATGCA_site680] | 7.91 ± 0.73
CATTAACAAATAAATGCACACATATATATAAATAAT [CACACA_site7892] | 9.51 ± 0.35
GCACACATATAATAATGTACATATATATATTTAAAA [XGTACX_site4561] | 7.96 ± 0.44
ATAATGAACAAAGTAGTGCACTTTCCTTATCTTTTC | 11.4 ± 0.26
TTTTTTTTTTTTTTTTGTACTTATAAAATAACATGT [XGTACX_site134] | 8.13 ± 0.82
CTTTTTTTTTTTTTTGCACACACATATATAAATATA [CACACA_site3950] | 9.74 ± 0.042
ATAAATTATATTCAAGTGCATGTAACTTATTATTAT | 8.29 ± 0.32
ATTAATAATCGAAAGGTGCACTTTGATTTGATAACA | 11.2 ± 0.3
AATATTGCACCATTTTGTACATAATATATTCAAATA [XGTACX_site475] | 11.7 ± 0.74
GTATAGAGAAAAAACTGTACTTTATATAAATATTTA [XGTACX_site3972] | 7.53 ± 0.3
GAAAATATAAAAAAAAGTACATTTTCTCTAAATATA [XGTACX_site2441] | 7.57 ± 0.35
AAAAAATATAATAATTGTACACATGCACACACAAAT [XGTACX_site1563] | 8.25 ± 0.48
TTTTTTATTATATAATTGTATATAAAATTATAATTT [GTGCAC_negctrl_site733] | 7.67 ± 0.47
TTATGTTCATTATATGCACACATATATATAAATGTA [CACACA_site8947] | 9.11 ± 0.071
AGAATATAATTTTTATGTACATATATTAAATATATT [XGTACX_site8521] | 7.6 ± 0.37
AAAATTTAATATAATGCACACATAAAAAAAAATTCA [CACACA_site8640] | 10.9 ± 0.92
TGTATATGGTTTGTGCAAAAATTTATTAATGTGTAA [TGCATGCA_negctrl_site374] | 8.8 ± 0.35
